According to PubChem BioAssay (NCI):
This is part of a sample that, as a whole, favours compounds with a hit. Of some 83,000 tested, about 20% had one in any assay.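 Single-dose data. Exposure time 48 hours. Values below 10 considered active.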 A number with no mark means an inactive call. The source made the active and inactive calls.

How the values were obtained:
Experiment in all cases: NCI-60 one-dose screen, 48 h (100 = growth as untreated, 0 = no growth, -100 = all killed)
Conditions in all cases: 10 µM unless noted
[1] = tested on: NCI-H23 lung
[2] = tested on: NCI-H226 lung
[3] = tested on: NCI-H322M lung
[4] = tested on: HOP-62 NSCLC
[5] = tested on: NCI-H460 lung
[6] = tested on: HOP-92 NSCLC
[7] = tested on: NCI-H522 lung
[8] = tested on: A549/ATCC NSCLC
[9] = tested on: 786-0 renal
[10] = tested on: DU-145 prostate
[11] = tested on: K-562 leukemia
[12] = tested on: MALME-3M melanoma
[13] = tested on: MDA-MB-231 breast
[14] = tested on: RXF 393 renal
[15] = tested on: SF-268 CNS
[16] = tested on: SF-539 CNS
[17] = tested on: UACC-257 melanoma
[18] = tested on: M14 melanoma
[19] = tested on: SF-295 CNS
[20] = tested on: COLO 205 colon

Compound: NC(N)=N/N=C(/c1ccccc1)c1ccc(N)cc1
- growth [1]: 101%
- growth [2]: 89.6%
- growth [3]: 91.2%
- growth [4]: 100%
- growth [5]: 110%
- growth [6]: 92.8%
- growth [7]: 88.5%
- growth [8]: 99.5%
- growth [9]: 105%
- growth [10]: 116%
- growth [11]: 113%
- growth [12]: 122%
- growth [13]: 103%
- growth [14]: 108%
- growth [15]: 115%
- growth [16]: 103%
- growth [17]: 92.7%
- growth [18]: 104%

Compound: O=C1CSC(c2ccccc2Cl)N1c1nnc(Cn2cnnc2)o1 (stereo not drawn)
- growth [1]: 51.7%
- growth [2]: 78.8%
- growth [3]: 87.1%
- growth [4]: 37.3%
- growth [5]: 34.2%
- growth [6]: 43%
- growth [7]: 101%
- growth [8]: 58%
- growth [9]: 41.9%
- growth [10]: 104%
- growth [11]: 8.59% (active)
- growth [12]: 28.9%
- growth [13]: 68.6%
- growth [15]: 94.7%
- growth [19]: -32.6% (active)
- growth [16]: 39.7%
- growth [18]: 20.4%

Compound: C(=C\c1nc2ccccc2[nH]1)/c1nc2ccccc2[nH]1
- growth [1]: 96.5%
- growth [2]: 92.6%
- growth [3]: 98.6%
- growth [4]: 110%
- growth [5]: 103%
- growth [6]: 95%
- growth [7]: 98%
- growth [8]: 99.1%
- growth [9]: 113%
- growth [10]: 107%
- growth [11]: 90%
- growth [13]: 90.4%
- growth [14]: 122%
- growth [15]: 110%
- growth [19]: 100%
- growth [16]: 104%
- growth [17]: 86.6%
- growth [18]: 100%

Compound: C=CC(=O)N[C@@H](Cc1ccc(-c2cc(Cl)cc(Cl)c2)cc1)[C@@H](O)[C@H](O)C(=O)O
- growth [1]: 99.9%
- growth [2]: 84.9%
- growth [3]: 105%
- growth [4]: 79%
- growth [5]: 105%
- growth [6]: 93.9%
- growth [7]: 67.7%
- growth [8]: 79%
- growth [9]: 98.6%
- growth [10]: 109%
- growth [11]: 101%
- growth [12]: 96.6%
- growth [13]: 104%
- growth [15]: 101%
- growth [19]: 100%
- growth [16]: 94.9%
- growth [18]: 99.4%

Compound: N#Cc1cnn2c(-c3ccc(Cl)cc3)nc(NCCc3ccccc3)nc12
- growth [1]: 85.2%
- growth [2]: 105%
- growth [3]: 83.5%
- growth [4]: 84.9%
- growth [5]: 99%
- growth [6]: 92.6%
- growth [7]: 74.4%
- growth [8]: 93.3%
- growth [9]: 92.5%
- growth [10]: 99.5%
- growth [12]: 111%
- growth [13]: 87.5%
- growth [14]: 116%
- growth [15]: 92.2%
- growth [19]: 99.2%
- growth [16]: 98%
- growth [17]: 99.9%
- growth [18]: 95%

Compound: Cc1cc2c(F)c(Oc3ncnc(Nc4ccc(N5C[C@@H](C)N[C@@H](C)C5)cc4)c3C#N)cc(F)c2[nH]1
- growth [1]: 75%
- growth [2]: 74.1%
- growth [3]: 47.9%
- growth [4]: 75.8%
- growth [5]: 6.38% (active)
- growth [6]: 89.1%
- growth [7]: -21.8% (active)
- growth [8]: 13.7%
- growth [20]: -56.5% (active)
- growth [10]: 38.9%
- growth [11]: -40.4% (active)
- growth [12]: 75%
- growth [13]: -0.722% (active)
- growth [14]: -25.7% (active)
- growth [15]: 29.3%
- growth [19]: 17.4%
- growth [16]: -78.7% (active)
- growth [17]: 65.9%

Compound: CN(C)c1cnccn1
- growth [1]: 91.9%
- growth [2]: 85.4%
- growth [3]: 114%
- growth [4]: 90.3%
- growth [5]: 93.8%
- growth [6]: 94.4%
- growth [7]: 45.9%
- growth [8]: 91.3%
- growth [9]: 98.3%
- growth [12]: 127%
- growth [13]: 72.4%
- growth [14]: 94.5%
- growth [15]: 91.6%
- growth [19]: 122%
- growth [16]: 86.5%
- growth [17]: 95.3%
- growth [18]: 97.5%

Compound: Cc1ccc(C)c2c1C(=O)OC2=O
- growth [1]: 95.5%
- growth [2]: 98.4%
- growth [3]: 89.3%
- growth [4]: 92.1%
- growth [5]: 111%
- growth [6]: 128%
- growth [7]: 80.8%
- growth [8]: 99.4%
- growth [9]: 101%
- growth [11]: 78.9%
- growth [12]: 87.8%
- growth [13]: 106%
- growth [14]: 127%
- growth [15]: 98.8%
- growth [19]: 96.2%
- growth [16]: 99.7%
- growth [17]: 102%
- growth [18]: 102%

Compound: COc1cc(-c2ccc(N=Nc3c(O)c(C(=O)Nc4ccccc4OC)cc4ccccc34)c(OC)c2)ccc1N=Nc1c(O)c(C(=O)Nc2ccccc2OC)cc2ccccc12
- growth [1]: 93.5%
- growth [2]: 94.1%
- growth [3]: 86.8%
- growth [4]: 80.6%
- growth [5]: 99.6%
- growth [6]: 77.6%
- growth [7]: 90.4%
- growth [8]: 95.6%
- growth [9]: 87.2%
- growth [11]: 90.6%
- growth [12]: 90.6%
- growth [13]: 76.2%
- growth [14]: 93.1%
- growth [15]: 87.5%
- growth [19]: 95.1%
- growth [16]: 103%
- growth [17]: 109%
- growth [18]: 90.7%

Compound: O=C1c2ccccc2C2(c3ccc(O)cc3)c3ccccc3Oc3cccc1c32 (stereo not drawn)
- growth [1]: 33.4%
- growth [2]: 85.9%
- growth [3]: 32.5%
- growth [4]: 31.5%
- growth [5]: 11.3%
- growth [6]: 29.9%
- growth [7]: 48.6%
- growth [8]: 29%
- growth [9]: 40.6%
- growth [11]: 19.8%
- growth [12]: 66.4%
- growth [13]: 21.8%
- growth [14]: 11%
- growth [15]: 40.3%
- growth [19]: 21.3%
- growth [16]: -1.29% (active)
- growth [17]: 48%
- growth [18]: 0.454% (active)

Compound: Cc1nc(C)c(-c2nn3c(-c4cccc(F)c4)nnc3s2)s1
- growth [1]: 97.3%
- growth [2]: 102%
- growth [3]: 106%
- growth [4]: 98.7%
- growth [5]: 102%
- growth [6]: 86.2%
- growth [7]: 77.6%
- growth [8]: 87%
- growth [20]: 101%
- growth [10]: 102%
- growth [11]: 70.4%
- growth [12]: 111%
- growth [13]: 107%
- growth [14]: 96.3%
- growth [15]: 97.6%
- growth [19]: 100%
- growth [16]: 104%
- growth [17]: 92.4%

Compound: Cc1ccc(NC(=O)C(Cl)Cl)cc1
- growth [1]: 95.8%
- growth [2]: 79.1%
- growth [3]: 84.1%
- growth [4]: 98.4%
- growth [5]: 102%
- growth [6]: 98.2%
- growth [7]: 80.9%
- growth [8]: 90.8%
- growth [9]: 104%
- growth [11]: 106%
- growth [12]: 92.7%
- growth [13]: 99.1%
- growth [14]: 119%
- growth [15]: 105%
- growth [19]: 97.8%
- growth [16]: 98.4%
- growth [17]: 92%
- growth [18]: 109%

Compound: Cc1nc2ccccc2c(/C=C/c2ccc(Cl)cc2)c1C(=O)/C=C/c1ccc(Cl)cc1
- growth [1]: -19.7% (active)
- growth [2]: -40.6% (active)
- growth [3]: 5.27% (active)
- growth [4]: -7.32% (active)
- growth [5]: -76.3% (active)
- growth [6]: -59.9% (active)
- growth [7]: -14.6% (active)
- growth [8]: 56.9%
- growth [20]: -24.5% (active)
- growth [10]: -70.5% (active)
- growth [11]: 2% (active)
- growth [12]: -54.1% (active)
- growth [13]: -34.1% (active)
- growth [14]: -72.4% (active)
- growth [15]: 25.8%
- growth [19]: -65.6% (active)
- growth [16]: -88.4% (active)
- growth [17]: -17.2% (active)

Compound: CCCCCCNc1cc(C)nc2ccc(OC)cc12
- growth [1]: 52.7%
- growth [2]: 61.5%
- growth [3]: 67.2%
- growth [4]: 73.1%
- growth [5]: 61.6%
- growth [6]: 39.3%
- growth [7]: 63.9%
- growth [8]: 64.3%
- growth [9]: 68.9%
- growth [11]: 21%
- growth [12]: 52.3%
- growth [13]: 69.6%
- growth [14]: 61.2%
- growth [15]: 93.2%
- growth [19]: 44.4%
- growth [16]: 68.4%
- growth [17]: 69.4%
- growth [18]: 59.1%

Compound: C#C[C@]1(O)CC[C@H]2[C@@H]3CC=C4c5sc(N=C(N)N)nc5CC[C@]4(C)[C@H]3CC[C@@]21C
- growth [1]: 28.5%
- growth [2]: 35.2%
- growth [3]: 27.9%
- growth [4]: -37.5% (active)
- growth [5]: -14.5% (active)
- growth [6]: 32.7%
- growth [7]: -24.1% (active)
- growth [8]: -13.1% (active)
- growth [20]: -38.7% (active)
- growth [10]: 8.62% (active)
- growth [11]: -21.1% (active)
- growth [12]: -76.2% (active)
- growth [13]: -45.4% (active)
- growth [14]: -56.6% (active)
- growth [15]: -15% (active)
- growth [19]: -56.2% (active)
- growth [16]: -81.3% (active)
- growth [17]: -44.8% (active)

Compound: Cc1ccc(NSc2ccccc2[N+](=O)[O-])cc1
- growth [1]: 44.6%
- growth [2]: 65.5%
- growth [3]: 38.6%
- growth [4]: 24.8%
- growth [5]: 14.7%
- growth [6]: 37.7%
- growth [7]: 12.7%
- growth [8]: 20.5%
- growth [9]: 40.2%
- growth [11]: 16.9%
- growth [12]: 44.9%
- growth [13]: 53.7%
- growth [14]: -6.02% (active)
- growth [15]: 48.7%
- growth [19]: 11.4%
- growth [16]: -12.3% (active)
- growth [17]: 58.1%
- growth [18]: 7.95% (active)

Compound: COc1ccc(-c2nnc(-c3ccc4c(c3)nc(-c3ccccc3)n4C3CCCCC3)o2)cc1
- growth [1]: 62.5%
- growth [2]: 46.4%
- growth [3]: 87%
- growth [4]: 50.5%
- growth [5]: 64.4%
- growth [6]: 57%
- growth [7]: 17.6%
- growth [8]: 50.3%
- growth [9]: 77.5%
- growth [10]: 71.7%
- growth [12]: 69.4%
- growth [13]: 72.9%
- growth [14]: 97.3%
- growth [15]: 71.2%
- growth [19]: 53.2%
- growth [16]: 88.1%
- growth [17]: 67.4%
- growth [18]: 38.9%
